In PubChem BioAssay (NCI):
Where “and” joins values, the source holds several entries; their conditions need not be identical. Identical values can stand only once. Compounds without any hit were thinned out: in the full panel of roughly 83,000, 20% have a hit.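 How to read the values: 0–100, growth inhibition (40 = 60% inhibited); 0, no net growth; -100 to 0, cell death (-40 = 40% of starting cells died; -100 = all dead).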 Calls of active or inactive are those of the source. How the source made its calls: active means growth percent below 10; inactive means the rest.

What was measured:
Experiment in all cases: NCI-60 one-dose screen, 48 h (100 = growth as untreated, 0 = no growth, -100 = all killed)
Settings in all cases: 10 µM unless noted
HCT-15 colon = test system: HCT-15 colon
HT29 colon = test system: HT29 colon
SNB-75 CNS = test system: SNB-75 CNS
SNB-19 CNS = test system: SNB-19 CNS
U251 CNS = test system: U251 CNS
PC-3 prostate = test system: PC-3 prostate
SK-MEL-5 melanoma = test system: SK-MEL-5 melanoma
UACC-62 melanoma = test system: UACC-62 melanoma
LOX IMVI melanoma = test system: LOX IMVI melanoma
SK-MEL-28 melanoma = test system: SK-MEL-28 melanoma
SK-MEL-2 melanoma = test system: SK-MEL-2 melanoma
EKVX NSCLC = test system: EKVX NSCLC
SN12C renal = test system: SN12C renal
UO-31 renal = test system: UO-31 renal
TK-10 renal = test system: TK-10 renal
CAKI-1 renal = test system: CAKI-1 renal
A498 renal = test system: A498 renal
CCRF-CEM leukemia = test system: CCRF-CEM leukemia
MOLT-4 leukemia = test system: MOLT-4 leukemia
ACHN renal = test system: ACHN renal

Row | SMILES | growth (HCT-15 colon) | growth (HT29 colon) | growth (SNB-75 CNS) | growth (SNB-19 CNS) | growth (U251 CNS) | growth (PC-3 prostate) | growth (SK-MEL-5 melanoma) | growth (UACC-62 melanoma) | growth (LOX IMVI melanoma) | growth (SK-MEL-28 melanoma) | growth (SK-MEL-2 melanoma) | growth (EKVX NSCLC) | growth (SN12C renal) | growth (UO-31 renal) | growth (TK-10 renal) | growth (CAKI-1 renal) | growth (A498 renal) | growth (CCRF-CEM leukemia) | growth (MOLT-4 leukemia) | growth (ACHN renal)
1 | O=[N+]([O-])c1ccc(N/N=C\c2cc(Br)ccc2O)nc1 | 21.6% (inactive) and 31.2% (inactive) | 27.8% (inactive) | 38.3% (inactive) and 47.7% (inactive) | 29.2% (inactive) and 28.4% (inactive) | 16.6% (inactive) and 5.3% (active) | 25.8% (inactive) | -3.76% (active) and -35.9% (active) | 1.29% (active) and -17.2% (active) | 10.5% (inactive) and -18.4% (active) | 37.9% (inactive) and 34.1% (inactive) | 39.7% (inactive) | 81% (inactive) and 46.4% (inactive) | 22.3% (inactive) and 20.3% (inactive) | -6.22% (active) and -11.8% (active) | 22.1% (inactive) and 37.9% (inactive) | 0.337% (active) and 2.29% (active) | 69.5% (inactive) | 17.5% (inactive) and -4.06% (active) | 12% (inactive) and -9.48% (active) | –
2 | COc1ccccc1/C=N\N=C(N/N=C/c1ccccc1OC)N/N=C/c1ccccc1OC | 55.9% (inactive) and 32.1% (inactive) | 23.7% (inactive) and 12.9% (inactive) | 86.7% (inactive) and 71.1% (inactive) | 59% (inactive) and 23.7% (inactive) | 39.3% (inactive) and 15.3% (inactive) | 41.2% (inactive) and 19.7% (inactive) | 69.8% (inactive) and -91.3% (active) | 55.5% (inactive) and 19.7% (inactive) | 28.6% (inactive) | 78.8% (inactive) and 64.5% (inactive) | 47.5% (inactive) and 31.8% (inactive) | 74.4% (inactive) and 48.3% (inactive) | 77.2% (inactive) and 28.4% (inactive) | – | 110% (inactive) and 57.7% (inactive) | – | 100% (inactive) and 72.2% (inactive) | 39.9% (inactive) and 23.4% (inactive) | 31.1% (inactive) and 8.9% (active) | 63.8% (inactive) and 40.6% (inactive)
3 | Clc1ccc(NC(Nc2ccc(Cl)cc2)C(Cl)(Cl)Cl)cc1 | 65.6% (inactive) and 88.7% (inactive) | 101% (inactive) and 98.4% (inactive) | 79.2% (inactive) and 105% (inactive) | 104% (inactive) and 112% (inactive) | 95% (inactive) and 110% (inactive) | 91.9% (inactive) | 91.3% (inactive) and 85.3% (inactive) | 9.46% (active) and 62.8% (inactive) | 74.5% (inactive) | 105% (inactive) and 114% (inactive) | 85.6% (inactive) and 95.8% (inactive) | 85.7% (inactive) and 99.3% (inactive) | 84% (inactive) and 111% (inactive) | 25.5% (inactive) and 75.1% (inactive) | 110% (inactive) and 92.3% (inactive) | – | 107% (inactive) and 101% (inactive) | 95% (inactive) | 70.3% (inactive) and 89.5% (inactive) | 41.6% (inactive)
4 | CCCCCCCCCCCCCCCc1cc(O)ccc1N | 89.4% (inactive) and 75.6% (inactive) | 105% (inactive) and 107% (inactive) | 63.5% (inactive) and 30.1% (inactive) | 96.8% (inactive) and 118% (inactive) | 68.1% (inactive) and 81.1% (inactive) | 34.6% (inactive) and 22.2% (inactive) | 100% (inactive) and 78.6% (inactive) | 84.3% (inactive) | 34.5% (inactive) and -35.1% (active) | 106% (inactive) and 103% (inactive) | 105% (inactive) and 106% (inactive) | 86.6% (inactive) and 85.6% (inactive) | 51.2% (inactive) and 62.2% (inactive) | -59.8% (active) and 20.5% (inactive) | 123% (inactive) and 98.3% (inactive) | – | 133% (inactive) and 122% (inactive) | 5.23% (active) and -6.89% (active) | -1.13% (active) and -2.69% (active) | –
5 | NS(=O)(=O)c1cc2c(cc1Cl)NC(C(Cl)Cl)NS2(=O)=O (configuration not stated) | 95.3% (inactive) and 101% (inactive) | 101% (inactive) and 114% (inactive) | 77.7% (inactive) and 114% (inactive) | 104% (inactive) and 105% (inactive) | 86.5% (inactive) and 104% (inactive) | 99% (inactive) and 99.8% (inactive) | 99.7% (inactive) and 102% (inactive) | 103% (inactive) | 98.6% (inactive) and 99.9% (inactive) | 99.8% (inactive) and 115% (inactive) | 104% (inactive) and 135% (inactive) | 89.3% (inactive) and 110% (inactive) | 93.2% (inactive) and 103% (inactive) | 90.7% (inactive) and 87.4% (inactive) | 98.5% (inactive) and 121% (inactive) | 98.8% (inactive) and 95.4% (inactive) | 97.6% (inactive) and 96.2% (inactive) | 89.2% (inactive) and 92.5% (inactive) | 95.1% (inactive) and 92.4% (inactive) | –
6 | CC(=O)Nc1cc(S(=O)(=O)O)cc2cc(S(=O)(=O)O)c(N=Nc3ccccc3)c(O)c12 | 116% (inactive) and 111% (inactive) | 118% (inactive) and 92.2% (inactive) | 92.8% (inactive) and 98.1% (inactive) | 110% (inactive) and 99.9% (inactive) | 110% (inactive) and 101% (inactive) | 88.3% (inactive) and 94.9% (inactive) | 99.4% (inactive) | 108% (inactive) and 92.2% (inactive) | 103% (inactive) and 98.7% (inactive) | 119% (inactive) and 116% (inactive) | 116% (inactive) and 88.7% (inactive) | 115% (inactive) and 113% (inactive) | 106% (inactive) and 98.4% (inactive) | 94.2% (inactive) and 83.2% (inactive) | 110% (inactive) and 98.4% (inactive) | 99.6% (inactive) | 102% (inactive) and 92.4% (inactive) | 97.5% (inactive) and 90.8% (inactive) | 111% (inactive) and 94.7% (inactive) | –
7 | NC(=O)NO | 106% (inactive) and 72.2% (inactive) | 104% (inactive) and 70.3% (inactive) | 91.7% (inactive) and 60.3% (inactive) | 105% (inactive) and 69.6% (inactive) | 96.6% (inactive) and 65.5% (inactive) | 106% (inactive) and 72.6% (inactive) | 106% (inactive) and 80.5% (inactive) | 103% (inactive) and 74.6% (inactive) | 101% (inactive) and 59% (inactive) | 107% (inactive) and 45.5% (inactive) | 110% (inactive) and 94.1% (inactive) | 98.9% (inactive) and 59.5% (inactive) | 104% (inactive) and 71.5% (inactive) | 87.8% (inactive) and 48.8% (inactive) | 113% (inactive) and 85% (inactive) | – | 104% (inactive) and -7.21% (active) | 82.2% (inactive) and 68% (inactive) | 95.9% (inactive) and 75.1% (inactive) | –
8 | CCOc1ccc2cc(-c3nn(CC4CCN(C)CC4)c4ncnc(N)c34)ccc2c1 | 76% (inactive) and 29.8% (inactive) | 69.2% (inactive) and 9.92% (active) | 50% (inactive) and 33.9% (inactive) | 92.8% (inactive) and 68.3% (inactive) | 83.8% (inactive) and 43.3% (inactive) | 85.8% (inactive) and 51.5% (inactive) | 87.2% (inactive) and -65.2% (active) | -24.5% (active) | 77.7% (inactive) and 6.18% (active) | 97.1% (inactive) and -58.3% (active) | 108% (inactive) | 101% (inactive) and 56.5% (inactive) | 83.7% (inactive) | – | 70.9% (inactive) and 77.8% (inactive) | 87.6% (inactive) and 85.5% (inactive) | 74% (inactive) and 23.7% (inactive) | 90.7% (inactive) and 3.75% (active) | 70.1% (inactive) and -4.41% (active) | 96.5% (inactive) and 53.9% (inactive)
9 | Cc1cc(C)c(N)c(Br)c1 | 106% (inactive) and 95.4% (inactive) | 102% (inactive) and 90.4% (inactive) | 83.3% (inactive) and 74.5% (inactive) | 107% (inactive) and 94.7% (inactive) | 105% (inactive) and 104% (inactive) | 102% (inactive) and 91.9% (inactive) | 103% (inactive) and 96.3% (inactive) | 108% (inactive) and 94.5% (inactive) | 106% (inactive) and 96.4% (inactive) | 110% (inactive) and 102% (inactive) | 96.9% (inactive) and 99.3% (inactive) | 110% (inactive) and 97.1% (inactive) | 110% (inactive) and 101% (inactive) | – | 108% (inactive) and 112% (inactive) | 91.4% (inactive) and 74.5% (inactive) | – | 97.4% (inactive) and 90.1% (inactive) | 106% (inactive) and 111% (inactive) | 106% (inactive) and 95.4% (inactive)
